# This is a sample that favours compounds with a hit; in the whole collection about 21% have one here.
# Shiga inhibitor = Shiga toxin inhibition; inhibition, % at 38.7 µM; 290,000 tested, 9.2% active; Vero cells, Shiga toxin protein synthesis inhibition reporter; AID 2315; in the data active = inhibition mostly above about 28%, no sharp cut-off; inactive = mostly below about 43%
# Pf growth 96h = inhibits malaria parasite growth, 96 h; P. falciparum luciferase reporter growth, 96 h; Potency, µM (highest dose often 28.7 µM), usual class: inhibitors; 320,000 tested, 6.9% active; AID 504834
#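 P. falciparum expressing integrated firefly luciferase grown in erythrocytes (2% hematocrit, 0.05% parasitemia final) with compounds for 96 hours at 37 C, 5% CO2. Growth inhibition read as loss of luminescence after adding luciferase detection reagent.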
# Cycloheximide cs = counter-screen for Shiga toxin inhibitors: cycloheximide protein synthesis inhibition. max response, %. cell reporter, cycloheximide protein synthesis inhibition counterscreen. 300,000 tested, 12% active; in the data active = max response mostly above about 13%, no sharp cut-off; inactive = mostly below about 14%; note: read at 38.3 µM for the half of the compounds with a filed dose
# Pf growth 48h = P. falciparum growth inhibition at 48 hours (one generation); 310,000 tested, 5.9% active; P. falciparum luciferase growth in erythrocytes, 48 h; AID 504832; Potency, µM (highest dose often 28.7 µM), most hits filed as inhibitors
#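 Erythrocytes infected with P. falciparum carrying an integrated firefly luciferase reporter (2% hematocrit, 0.1% parasitemia final) were exposed to compounds in RPMI 1640 with 0.5% Albumax at 37 C, 5% CO2. Growth inhibition was scored as reduced luminescence.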
# NS1 inh = inhibitors of influenza NS1 protein function. Potency, µM (doses to about 46.1 µM). 270,000 tested, 0.4% active. AID 2326; calls by dose curve; note: actives are rising curves; nearly all actives have a fitted effect of over 50% in size
#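 Compounds were scored for reversing the slow growth caused by influenza A NS1 in S. cerevisiae, measured by optical density at 600 nm. Assay medium contained 2% galactose at pH 6.0; NS1-free yeast of the same strain were the positive control.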
# Hits are given with their value; - = inactive; ? = inconclusive; . = no result given; [ ] = another dose, or the depositor's remark. Unless noted, calls come from the whole dose curve; as a rule, active = well fitted inhibition curve with a large enough effect; inconclusive = small, poorly fitted or top-dose-only effect, or another doubt; inactive = no such curve, though single readings can be large or run the other way.
SMILES,Shiga inhibitor,Pf growth 96h,Cycloheximide cs,Pf growth 48h,NS1 inh
CC1CC1c1ccc(/C=C(\C#N)C(=O)Nc2ccc(Cl)cc2)o1 (stereo not given),113.3,-,63.0,-,-
C/C(=N\NC(=O)c1c(C)nc2ccccn12)c1ccc(C(C)(C)C)cc1,-,-,-,-,-
O=C(Cc1ccc([N+](=O)[O-])cc1)Nc1ccc2c(c1)OCO2,-,-,-,-,.
Nc1cc(=O)[nH]c(SCC(=O)Nc2nc3ccc([N+](=O)[O-])cc3s2)n1,-,-,-,-,-
CCOC(=O)Cn1nnnc1CN(Cc1cccs1)Cc1cc2cc(C)ccc2[nH]c1=O,-,.,-,-,-
COc1ccc(-c2cc3ccccc3n2CC(O)CN2CCCCC2)cc1 (stereo not given),-,?,-,-,-
COc1ccccc1-n1cnnc1SC(C)C(=O)Nc1cccc([N+](=O)[O-])c1 (stereo not given),-,?,-,-,-
CC(C)CC(OC(=O)c1ccco1)C(=O)NC1CCCCC1 (stereo not given),-,-,17,-,-
CCCOc1cccc(OCCSc2nc(C)cc(=O)[nH]2)c1,-,.,46.0,-,-
Cc1ccc2nc(SCC(=O)NCC3CCCO3)c(C#N)cc2c1 (stereo not given),-,.,-,-,-
Cc1cc(/C=N/NC(N)=S)c(O)c(/C=N/NC(N)=S)c1,-,12µM,-,0.47µM,-
CN(C)CCn1c(=O)n(-c2cccc(Cl)c2)c(=O)c2c3c(sc21)CCCCC3,-,?,-,13µM,-
C=CCn1cc(CN2CCC(C(=O)Nc3cccc(-c4cccc(F)c4)c3)CC2)c(C)n1,-,?,-,15µM,-
C/C(CC(=O)Nc1ccc(Cl)c(Cl)c1)=N\NC(=O)Cc1ccccc1,-,-,-,-,-
O=[N+]([O-])c1ccc(-c2ccc(C=Nc3cccc4ccccc34)o2)cc1,-,-,-,-,-
CC(=O)Oc1ccc(-c2ccc(C(=O)OCC(=O)N(C)CC(=O)Nc3ccccc3Cl)cc2)cc1,-,-,-,-,-
CCCNC(=O)NNC(=O)c1cc(-c2ccc3c(c2)OCO3)nc2ccccc12,-,-,-,?,-
O=S(=O)(Nc1ccc2c(c1)OCCO2)c1ccc(Br)s1,-,-,-,-,-
CCn1ccc(C(=O)N2CCN(c3ncccn3)CC2)n1,-,-,-,-,-
COc1ccc(C2(c3ccc(OC)cc3)NC(=O)N(CC(=O)Nc3ccc(OC(F)F)cc3)C2=O)cc1,-,?,-,11.7µM,?
CC1CN(S(=O)(=O)c2ccc(C(=O)N(CCCN(C)C)c3nc4cc5c(cc4s3)OCCO5)cc2)CC(C)O1 (stereo not given),.,-,.,?,.
COC(=O)c1sc(NC(=O)c2ccc(C)o2)nc1C,147,?,47,-,-
Cc1ccc(S(=O)(=O)CC(=O)Nc2ncc([N+](=O)[O-])s2)cc1,-,-,-,-,-
COc1ccc(NC(=S)Nc2cccc3cnccc23)cc1,-,-,-,-,-
Cc1c(C(=O)NC(C)c2ccncc2)oc2ccccc12 (stereo not given),-,.,-,?,-
SMILES,Shiga inhibitor,Pf growth 96h,Cycloheximide cs,Pf growth 48h,NS1 inh
CN(CC(=O)Nc1ccc(F)cc1)CC(=O)Nc1ccc(F)c(F)c1F,-,-,-,-,.
CCOC(=O)[C@H]1[C@H]2COc3cc(OC)ccc3[C@@H]2N2C(=O)c3cc(C)ccc3NC(=O)[C@@]12C,.,2.33µM,.,4.65µM,.
Cc1cc(C)nc(OC(C(=O)O)C(OCc2ccccc2)(c2ccccc2)c2ccccc2)n1 (stereo not given),-,-,-,-,-
CCOC(=O)CSc1nc2ccccc2c(=O)n1CCCCCC(=O)NCc1ccco1,-,-,-,12µM,-
CCOC(=O)c1nn(-c2ccc(C)cc2)cc1C(=O)c1ccccc1,113.1,-,68.4,.,-
O=C(NC(=S)Nc1ccccc1[N+](=O)[O-])c1ccco1,-,?,22,-,.
COCCNC(=O)Cn1cc(/C=C(\C#N)C(=O)NC2CCCC2)c2ccccc21,.,10µM,-,-,-
O=C(NC(=S)Nc1ccc2oc(=O)ccc2c1)c1ccco1,53.4,-,19.1,-,-
O=C1CC(=O)Nc2cc(S(=O)(=O)NCc3cccs3)ccc2N1,-,-,-,-,-
CCCCn1c(=S)[nH]c2ccc(N3CCOCC3)cc2c1=O,-,8.3µM,-,?,.
CCOC(=O)C(C)/C(C)=N\Nc1ccc([N+](=O)[O-])cc1[N+](=O)[O-] (stereo not given),-,-,-,-,.
CCOC(=O)C1=C(C)NC(SCC(=O)Nc2nc(C)cs2)=C(C#N)C1c1cccs1 (stereo not given),-,?,-,2.1µM,-
O=C(/C=C/c1ccco1)N/C(=C\c1ccccc1)C(=O)NCCc1nc2ccccc2[nH]1,37,-,-,-,-
CC1=C(n2nnc([N+](=O)[O-])n2)C(c2cccnc2)C(C#N)=C(N)O1 (stereo not given),-,?,-,13.1µM,-
O=C(CSc1nc2nn(-c3ccccc3)c(=O)c-2c2n1CCCCC2)Nc1ccccc1[N+](=O)[O-],.,6.57µM,.,?,.
c1ccc(COc2ccc(CNCc3cccnc3)cc2)cc1,-,?,30,-,-

# Screening data as filed in PubChem.
